# Test results from PubChem BioAssay (Tox21).
# Inconclusive results are not listed. Some structures have more than one record in an assay (separate samples or runs), and their calls can disagree. Activity calls are given as the source filed them. Positions of bridges follow the written chain, without caps; N, C: chain ends. Non-standard residues stand in square brackets, D forms with d. Residues, ends and D or L forms follow the SMILES beside them. Orn = NCCC[C@H](N)C(=O)O; Mpa = O=C(O)CCS
# Target: Glucocorticoid receptor (Homo sapiens) (UniProt P04150)
# Experiment: qHTS assay to identify small molecule agonists of the glucocorticoid receptor (GR) signaling pathway (AID 720691; active = well fitted activation curve with a large enough effect in the signal ratio in the repeat runs, not every such curve was filed as active; the % refers to the signal ratio; note: potency is the fitted concentration of half-maximal effect)
# Conditions: GR-bla HeLa, beta-lactamase reporter ratio, 18 h; activation: at 62.4 µM (top of the series)
# In short: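 Reporter read-out: fluorescence intensity following 2 h room-temperature LiveBLAzer B/G FRET substrate loading. Prior step: GR-bla HeLa cells held 4 h, then treated 18 h at 37 C.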
# % is set by controls: 0 for no effect and ±100 for the full control effect.
# Sequence of Glucocorticoid receptor (Homo sapiens) (P04150 whole entry, looked up): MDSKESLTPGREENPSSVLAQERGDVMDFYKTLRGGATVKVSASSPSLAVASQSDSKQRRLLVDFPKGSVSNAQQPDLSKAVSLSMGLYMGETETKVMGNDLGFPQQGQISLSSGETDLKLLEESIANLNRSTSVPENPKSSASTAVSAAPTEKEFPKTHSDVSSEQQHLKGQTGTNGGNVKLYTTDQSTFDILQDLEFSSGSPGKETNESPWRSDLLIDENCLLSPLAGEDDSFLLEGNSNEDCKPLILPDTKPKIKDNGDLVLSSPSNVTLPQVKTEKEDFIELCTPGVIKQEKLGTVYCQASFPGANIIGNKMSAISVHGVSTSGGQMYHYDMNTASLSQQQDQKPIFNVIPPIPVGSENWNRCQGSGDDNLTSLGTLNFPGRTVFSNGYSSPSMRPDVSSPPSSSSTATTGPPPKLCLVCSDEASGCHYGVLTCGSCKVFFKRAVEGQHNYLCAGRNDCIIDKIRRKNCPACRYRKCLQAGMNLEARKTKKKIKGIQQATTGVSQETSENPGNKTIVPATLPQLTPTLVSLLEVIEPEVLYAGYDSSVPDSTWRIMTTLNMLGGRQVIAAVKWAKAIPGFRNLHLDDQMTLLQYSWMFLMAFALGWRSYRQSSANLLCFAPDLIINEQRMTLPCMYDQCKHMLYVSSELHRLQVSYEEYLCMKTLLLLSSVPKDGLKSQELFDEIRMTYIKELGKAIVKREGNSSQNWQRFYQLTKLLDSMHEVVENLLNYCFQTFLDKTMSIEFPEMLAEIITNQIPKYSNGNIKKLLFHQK
SMILES,Potency,activation
CO[C@@H]1[C@@H](O[C@@H]2O[C@H](C)[C@@H](O[C@H]3C[C@@](C)(O)[C@@H](OC(=O)CC(C)C)[C@H](C)O3)[C@H](N(C)C)[C@H]2O)[C@@H](CC=O)C[C@@H](C)[C@@H](O)/C=C/C=C/C[C@@H](C)OC(=O)C[C@H]1O,4.25 µM (active) and inactive,
CCOc1ccc(C[C@H]2NC(=O)CCSSC[C@@H](C(=O)N3CCC[C@H]3C(=O)N[C@@H](CCCN)C(=O)NCC(N)=O)NC(=O)[C@H](CC(N)=O)NC(=O)[C@H]([C@@H](C)O)NC(=O)[C@H]([C@@H](C)CC)NC2=O)cc1 ([Mpa][dY](Et)ITNCP[Orn]G-NH2; disulfide 1-6),,1.04% (inactive)
O=P(O)(O)C(O)(Cc1cnc2ccccn12)P(=O)(O)O,,-2.26% (inactive)
OCC(O)COc1ccc(Cl)cc1 (stereo not given),,0.0645% (inactive)
NC(=O)Oc1ccc(Cc2ccccc2)cc1,,-6.64% (inactive)
CCCC(CCC)C(N)=O,,-1.83% (inactive)
OC(CN1CCCCC1)c1cc(-c2ccccc2)on1 (stereo not given),,-2.18% (inactive)
CCC(c1ccccc1)c1noc(CCN(CC)CC)n1 (stereo not given),,0.0387% (inactive)
C=CCN1CCCC1CNC(=O)c1cc(S(N)(=O)=O)cc(OC)c1OC (stereo not given),,2.13% (inactive)
CCCCCCCCCCCCCCCCCC(=O)OCCO,,0.735% (inactive)
CCCCCCCCCCCCCCCCCCCCCC(=O)Nc1ccn([C@@H]2O[C@H](CO)[C@@H](O)[C@@H]2O)c(=O)n1,,-2.37% (inactive)
CCOC(=O)[C@H](CCc1ccccc1)N[C@H]1CCCN2CCC[C@@H](C(=O)O)N2C1=O,,-3.2% (inactive)
CC(C)CN(C[C@@H](O)[C@H](Cc1ccccc1)NC(=O)O[C@@H]1CCOC1)S(=O)(=O)c1ccc(N)cc1,,-1.63% (inactive)
O.O=C([O-])CC([S-])C(=O)[O-].[Au+].[Na+].[Na+] (stereo not given),,-0.956% (inactive)
O=P(O)(O)C(Sc1ccc(Cl)cc1)P(=O)(O)O,,36.3% (inactive)
C[C@H]1C[C@H]2[C@@H]3CCC4=CC(=O)C=C[C@]4(C)[C@@]3(F)[C@@H](O)C[C@]2(C)[C@@]1(O)C(=O)CCl,1.7 nM (active),
CC#CCC(C)[C@H](O)/C=C/[C@@H]1[C@H]2C/C(=C/CCCC(=O)O)C[C@H]2C[C@H]1O (stereo not given in full),,-3.52% (inactive)
CS(=O)(=O)NC(=O)CCC/C=C\C[C@H]1C(=O)C[C@@H](O)[C@@H]1/C=C/[C@H](O)COc1ccccc1,,3.44% (inactive)
OC[C@@H](O)C(O)[C@H](O)CO,,-2.68% (inactive)
N[C@@H](C(=O)N[C@@H]1C(=O)N2C(C(=O)O)=C(CSc3cn[nH]n3)CS[C@H]12)c1ccc(O)cc1,,-2.23% (inactive)
CC1(C)S[C@@H]2[C@H](NC(=O)Cc3ccccc3)C(=O)N2[C@H]1C(=O)O,,0.149% (inactive)
COC(=O)[C@H]1[C@H]2C[C@@H]3c4[nH]c5cc(OC)ccc5c4CCN3C[C@H]2C[C@@H](OC(=O)/C=C/c2cc(OC)c(OC)c(OC)c2)[C@@H]1OC,,-2.96% [at 29.2 µM] (inactive)
COc1ccc2c(=O)c(C)c(-c3ccccc3)oc2c1CN(C)C,,0.159% (inactive)
CCOC(=O)COc1ccc2c(C)c(CCN(CC)CC)c(=O)oc2c1,,-3.33% (inactive)
O=C(O)[C@H](CC(=O)N1C[C@H]2CCCC[C@H]2C1)Cc1ccccc1,,-2.57% (inactive)

# Target: Glucocorticoid receptor (Homo sapiens) (UniProt P04150)
# Experiment: qHTS assay to identify small molecule antagonists of the glucocorticoid receptor (GR) signaling pathway (AID 720692; active = well fitted inhibition curve with a large enough effect in the signal ratio in the repeat runs, not every such curve was filed as active; the % refers to the signal ratio)
# Conditions: GR-bla HeLa, beta-lactamase FRET ratio, dexamethasone-stimulated, 18 h; series mostly up to 58.5 µM; activity change, negative = inhibition: at the top concentration
# In short: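 Dexamethasone (5 nM final) stimulated a stably integrated GRE-beta-lactamase reporter in HeLa cells during 18 h co-incubation with compounds; signal was quantified as fluorescence intensity of B/G FRET substrate after 2 h.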
row,SMILES,"activity change, negative = inhibition"
1,CCOc1ccc(C[C@H]2NC(=O)CCSSC[C@@H](C(=O)N3CCC[C@H]3C(=O)N[C@@H](CCCN)C(=O)NCC(N)=O)NC(=O)[C@H](CC(N)=O)NC(=O)[C@H]([C@@H](C)O)NC(=O)[C@H]([C@@H](C)CC)NC2=O)cc1 ([Mpa][dY](Et)ITNCP[Orn]G-NH2; disulfide 1-6),-14.8% (inactive)
2,O=P(O)(O)C(O)(Cc1cnc2ccccn12)P(=O)(O)O,-2.92% (inactive)
3,OCC(O)COc1ccc(Cl)cc1 (stereo not given),-3.11% (inactive)
4,NC(=O)Oc1ccc(Cc2ccccc2)cc1,-1.24% (inactive)
5,CCCC(CCC)C(N)=O,1.78% (inactive)
6,C=CCN1CCCC1CNC(=O)c1cc(S(N)(=O)=O)cc(OC)c1OC (stereo not given),8.98% (inactive)
7,CCCCCCCCCCCCCCCCCC(=O)OCCO,-4.79% (inactive)
8,CC(C)CN(C[C@@H](O)[C@H](Cc1ccccc1)NC(=O)O[C@@H]1CCOC1)S(=O)(=O)c1ccc(N)cc1,-16.8% (inactive)
9,O.O=C([O-])CC([S-])C(=O)[O-].[Au+].[Na+].[Na+] (stereo not given),-8.34% (inactive)
10,O=P(O)(O)C(Sc1ccc(Cl)cc1)P(=O)(O)O,-0.453% (inactive)
11,CC#CCC(C)[C@H](O)/C=C/[C@@H]1[C@H]2C/C(=C/CCCC(=O)O)C[C@H]2C[C@H]1O (stereo not given in full),-20.9% (inactive)
12,OC[C@@H](O)C(O)[C@H](O)CO,-0.0374% (inactive)
13,N[C@@H](C(=O)N[C@@H]1C(=O)N2C(C(=O)O)=C(CSc3cn[nH]n3)CS[C@H]12)c1ccc(O)cc1,-4.64% (inactive)
14,CCOC(=O)COc1ccc2c(C)c(CCN(CC)CC)c(=O)oc2c1,-6.48% (inactive)
15,O=C(O)[C@H](CC(=O)N1C[C@H]2CCCC[C@H]2C1)Cc1ccccc1,-8.19% (inactive)
